L3MBTL1 inh = L3MBTL1 (human) inhibition | Q9Y468 | AlphaScreen L3MBTL1–H3K9me1 peptide binding | Potency, µM (titrated, usually from 57.1 µM), without a hit: at the top dose activity, negative = inhibition, usual class: inhibitors | 230,000 compounds, 0.66% hits | AID 485360; further: potency means the concentration at half of the fitted maximal effect; on the % scale 0 is the no-effect control and ±100 the full control effect; nearly all actives have a fitted effect of over 60% in size
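L3MBTL1 50 nM + b-AHA-H3(1-15)K9me1 75 nM, 30 min RT; compound added, 30 min RT; streptavidin donor/Ni-chelate acceptor beads 10 ug/mL each final, 30 min RT dark; AlphaScreen read.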
MBNL1 CUG block = inhibitors of human MBNL1 binding to CUG repeat RNA; Potency, µM (highest dose often 57.5 µM), for the others: at the highest dose activity change, negative = inhibition, hits mostly inhibitors; TR-FRET MBNL1-His/biotin-(CUG)12 binding, 665/545 ratio; Q9NR56; 280,000 compounds, 0.036% hits; active means well fitted inhibition curve with a large enough effect in the signal ratio, with a control signal flat, not every such curve was filed as active; inconclusive means small, poorly fitted or top-dose-only effect, or effect the other way, or a change in a side signal; inactive means no such curve, though single readings can be large or run the other way; the % refers to the signal ratio; further: potency means the concentration at half of the fitted maximal effect; on the % scale 0 is the no-effect control and ±100 the full control effect
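Compounds (final 92 nM to 58 uM) are added to His-tagged MBNL1 and biotin-(CUG)12, then terbium anti-His antibody and streptavidin-XL665 (5 nM final). After 60 min at room temperature, the 665/545 nm ratio is read.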
Eya2 inh = Eya2 (human) phosphatase inhibition; Potency, µM (top dose mostly 76.9 µM), for inactives: at the highest dose activity, negative = inhibition, actives largely listed as inhibitors; O00167; 330,000 compounds, 0.006% hits; recombinant Eya2, OMFP fluorescence dephosphorylation (OMFP is methylfluorescein phosphate); further: potency means the concentration at half of the fitted maximal effect; on the % scale 0 is the no-effect control and ±100 the full control effect
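Eya2 protein (added as 0.2 uM solution) was preincubated with compound for 10 min at ambient temperature in 50 mM HEPES pH 7.5, 50 mM NaCl, 5 uM MgCl2, 0.05% BSA, 1 mM DTT. OMFP (added at 50 uM) then reacted 10 min; fluorescence read at 485/525 nm.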
CBFb-RUNX1 inh = CBF-beta/RUNX1 interaction disruption. AlphaScreen CBFb-His/RUNX1-biotin binding, biochemical. Potency, µM (titrated, usually from 59.8 µM), without a hit: at the highest dose activity, negative = inhibition, most hits filed as inhibitors. 230,000 tested, under 10 active. AID 1477; further: % of control where 0% means no effect
Target sequence (Q01196 whole entry, looked up): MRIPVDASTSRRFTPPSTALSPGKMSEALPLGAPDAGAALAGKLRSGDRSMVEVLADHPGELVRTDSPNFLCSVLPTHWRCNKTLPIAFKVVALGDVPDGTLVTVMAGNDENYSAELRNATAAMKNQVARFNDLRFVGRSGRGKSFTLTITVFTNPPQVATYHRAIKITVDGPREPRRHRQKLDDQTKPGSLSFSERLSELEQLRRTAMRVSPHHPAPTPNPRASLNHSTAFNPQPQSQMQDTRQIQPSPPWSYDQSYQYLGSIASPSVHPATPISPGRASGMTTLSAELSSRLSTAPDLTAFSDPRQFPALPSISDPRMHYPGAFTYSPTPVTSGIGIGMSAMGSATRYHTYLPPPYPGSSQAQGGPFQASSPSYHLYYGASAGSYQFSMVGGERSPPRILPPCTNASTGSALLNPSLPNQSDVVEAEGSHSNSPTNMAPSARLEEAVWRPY
Target sequence (Q13951 whole entry, looked up): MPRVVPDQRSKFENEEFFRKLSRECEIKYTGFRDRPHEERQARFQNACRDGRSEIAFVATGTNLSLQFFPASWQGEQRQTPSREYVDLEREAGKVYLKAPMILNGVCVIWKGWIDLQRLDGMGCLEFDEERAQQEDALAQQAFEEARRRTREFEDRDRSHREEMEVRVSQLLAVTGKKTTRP
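Proteins preincubated together for 20 min at RT before compound addition; 15 min later, nickel and streptavidin beads were added and left 90 min prior to AlphaScreen measurement.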
Six1-Eya2 blk = inhibitors of human Six1/Eya2 interaction; AlphaScreen GST-Six1/His-Eya2 binding, biochemical; hits give low values; 360,000 compounds, 0.56% hits; Q15475+O00167; activity change, % (concentration not given with the values); AID 651725; in the data active means activity change below about -65%; inconclusive means mostly about -30% to -63%; further: on the % scale 0 is the no-effect control and ±100 the full control effect
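Homogeneous AlphaScreen proximity assay pairing GST-Six1 with His-tagged Eya2 (added as 5X mix: 250 nM and 500 nM) in 50 mM Tris pH 8.0, 300 mM NaCl, 1 mM TCEP. Glutathione donor and nickel acceptor beads; 1 h, 37 °C, dark.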
CtBP-E1A blk = CtBP/E1A binding inhibition. activity change, % (no concentration beside the values). 340,000 compounds, 0.49% hits. AlphaScreen GST-E1A/His-CtBP binding, 1536-well; hits give low values; in the data active means activity change below about -65%; inconclusive means mostly about -30% to -63%; further: on the % scale 0 is the no-effect control and ±100 the full control effect
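In 5 uL wells, 23 nL compound meets equimolar GST-E1A and His-CtBP (5X stock 125 nM each) for 2 h, 37 °C. Beads (5X, 50 ug/mL) then 1 h, 37 °C, dark.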
Numbers without * were called inactive; ? = inconclusive; · = no result given; ! = not confirmed by another sample; [ ] = another dose, or the depositor's remark. A selection: hits, their analogues and other compounds. The true share with any hit is near 0.89%. Unless noted, the call rests on the fitted dose curve; in most records, active means well fitted curve in the direction sought with a large enough effect; inconclusive means small, poorly fitted or top-dose-only effect, or another doubt; inactive means no such curve, though single readings can be large; an effect the other way counts as inactive or inconclusive.

SMILES	L3MBTL1 inh	MBNL1 CUG block	Eya2 inh	CBFb-RUNX1 inh	Six1-Eya2 blk	CtBP-E1A blk
CC1=C(C(N)=O)C(c2ccccn2)n2nc(SCc3ccccc3Cl)nc2N1 (stereo not drawn)	-5.0%	6.5%	-6.8%	5.4%	0.6	-2.9
CC(=O)c1c(O)cc2c3c1OC(C)(C)C1CCC(C)(CC31)O2 (stereo not drawn)	·	·	·	·	3.4	-13.6
O=c1cc(-c2ccc(O)c(O)c2)oc2cc(O)c([C@@H]3O[C@H](CO)[C@@H](O)[C@H](O)[C@H]3O)c(O)c12	?	·	0.6%	?	?	-13.8
O=C(N/N=C/c1ccc(O)cc1O)/C(=C/c1ccccc1)CCO	-7.6%	10.9%	-6.0%	?	-88.6*	-92.0*
O=C(O)c1cccc(Cn2c(Cl)c(/C=N/NC(=O)c3cc4ccccc4cc3O)sc2=O)c1	35.5µM*	·	-7.3%	?	-27.1	·
Cc1ccc(C(=O)Nn2c(C)nc3ccccc3c2=O)cc1C	·	0.8%	-21.2%	·	3.7	2.0
Nc1nc(NC(=O)C(Cl)(Cl)Cl)nn1-c1ccccc1	28.2µM*	1.5%	13.8%	?	-22.5	-2.1
COc1ccc(N=C2S/C(=C\c3ccc(OCC(=O)O)cc3)C(=O)N2CCc2c[nH]c3ccccc23)cc1	-81.5%	-22.7%	-15.1%	1.2%	-80.1*	-19.7
CC1=NN(c2nc3ccccc3[nH]2)C(=O)C1Cc1ccccc1 (stereo not drawn)	20µM*	7.7%	10.9%	?	-90.8*	-81.3*
CCN(CC)c1ccc(/C=N/N2CCN(Cc3ccccc3Cl)CC2)cc1	?	1.6%	-1.4%	·	-74.3*	-27.3
COc1cc(N)c(Cc2nccc3cc(OC)c(OC)cc23)cc1OC	-5.6%	?	-0.7%	-27.9%	-18.0	-10.2
Cc1ccc(/C=C/S(=O)(=O)NCC(=O)OCC(=O)Nc2ccc(C(=O)N(C)C)cc2)cc1	2.5%	·	8.8%	·	-8.9	-90.8*
O=C(Cn1cnc([N+](=O)[O-])n1)N/N=C/c1ccccc1O	?	?	0.0%	?	-92.4*	-94.7*
COc1cc2c(cc1OC)-c1cc(NC3CCCCCC3)nc(=O)n1CC2	7.3%	-3.0%	7.5%	3.0%	-70.9*	?
COc1ccc(/C=C/C(=O)NCC(=O)N/N=C/c2cc(Br)ccc2OC)cc1	0.3%	12.6%	-8.8%	2.9%	-2.6	7.2
Cc1ccccc1NC(=O)c1nc2nccc(C)n2n1	43.7%	-2.9%	13.0%	-10.7%	·	·
CC(Oc1ccc(F)cc1)C(=O)Nc1ccccc1C(=O)N1CCCCC1 (stereo not drawn)	4.5%	·	-6.8%	·	3.6	9.0
CC(=NNC(=S)N1CCCCC1)c1ccccn1	·	·	·	·	-86.8*	-15.7
NC(=O)Cc1c[nH]c2cccc(O)c12	3.2%	-0.6%	8.4%	3.0%	-2.1	0.4
O=C(c1cccc(Cl)c1)c1nn(-c2ccccc2)c(=O)cc1C(F)(F)F	-2.0%	?	4.1%	-9.6%	?	-72.7*
Nc1nc(-c2ccccc2)c(N=Nc2cccc3ccccc23)s1	17.8µM*	?	-16.9%	·	-78.1*	-93.3*
CCN1/C(=C/C(C)=C/c2sc3ccccc3[n+]2CC)Sc2ccccc21	·	?	?	·	-80.1*!	?
N#Cc1c(SCC(=O)Nc2ccc(C(F)(F)F)cc2)sc2c(O)cc(=O)[nH]c12	·	32.7%	-0.5%	·	-2.5	-4.6
COC(=O)c1[nH]c2ccccc2c1NC(=O)/C=C/c1ccc2c(c1)OCO2	-1.7%	-7.1%	-3.4%	-3.6%	-6.7	11.0
COCCNC(=O)C(=O)NNS(=O)(=O)c1ccc(Cl)cc1	18.1%	-7.2%	9.8%	3.3%	1.6	12.1
SMILES	L3MBTL1 inh	MBNL1 CUG block	Eya2 inh	CBFb-RUNX1 inh	Six1-Eya2 blk	CtBP-E1A blk
COc1cc(C2C(C#N)=C(N)OC3=C2C(=O)CC(C)(C)C3)cc2c1OCO2 (stereo not drawn)	·	·	·	·	-16.9	-16.5
C/C(=N/NC(=O)c1cc(O)c(O)c(O)c1)c1ccc([N+](=O)[O-])cc1	17.8µM*	?	-3.1%	-8.0%	-5.7	·
CN(C)CCn1nnnc1SCC1=C(C(=O)O)N2C(=O)[C@@H](NC(=O)Cc3csc(N)n3)[C@H]2SC1	28.2µM*	·	-8.8%	·	-22.8	-17.9
COc1ccc(NC(=O)Cn2c(=O)n(CC(=O)NCc3ccco3)c(=O)c3ccccc32)cc1	-0.6%	-8.2%	5.4%	0.9%	4.0	-5.3
CCOC(=O)C1CCN(Cc2ccc(O)c3ncccc23)CC1	28.2µM*	19.4%	1.5%	-19.1%	-92.0*	-98.1*
O=C(CSc1nc(=O)n(CCCN2CCOCC2)c2c1CCC2)Nc1ccc([N+](=O)[O-])cc1	2.7%	·	-1.1%	·	-5.9	-5.7
COC(=O)C/C=C\[C@@H](C)[C@@H](/C=N\O[C@@H](C)CN1CCCc2nc(C)c(C)cc21)OC	·	·	·	9.4%[13.1 µM]	·	·
Cc1ccc(C#CC[N+]2(C)CCCCC2)cc1	11.5%	-8.1%	0.9%	2.1%	10.2	2.4
O=C(NNc1ccccn1)C(=O)NNS(=O)(=O)c1ccc(Cl)cc1	-1.9%	4.0%	?	?	-84.6*	?
CCOc1ccc(S(=O)(=O)N2CCN=C2c2ccccc2)c(C)c1C	·	-4.8%	-12.8%	·	-3.9	7.1
NC(=O)NC(=O)CC1S/C(=N/N=C2\CSC(=O)N2)NC1=O (stereo not drawn)	?	5.8%	-2.5%	-0.5%	-90.4*	-92.7*
CCCCSCc1[nH]c(=O)[nH]c1C(=O)CCCCC(=O)OCC	-1.7%	?	-11.1%	4.0%	-2.6	-8.9
Clc1ccc(CNc2ccc3nnc(-c4ccccc4)n3n2)cc1	3.4%	-15.0%	7.7%	0.1%[2.36 µM]	-2.8	-2.2
Cc1noc(C)c1CCC(=O)N1CCCC(N2CCN(c3ccc(F)cc3)CC2)C1 (stereo not drawn)	·	1.4%	-2.8%	·	-0.1	-2.4
Nc1[nH]c(C(=O)c2ccccc2)c(-c2ccc(Cl)cc2)c1C(=O)NCc1ccccc1	·	·	·	·	7.7	1.4
Cc1ccc(NC(=S)NNC(=O)c2nn(C)cc2Cl)cc1	6.5%	-3.1%	0.2%	-14.4%	-18.2	-28.1
CCCS(=O)(=O)NC(=O)C1(C)CCCN(C(=O)CSc2ccccc2)C1 (stereo not drawn)	·	·	·	·	-4.2	0.0
Cc1cccc(C(=S)N2CCOCC2)n1	4.2%	·	3.0%	·	-2.3	1.2
Cc1ccc(NC(=S)NNC(=O)c2nnn(-c3ccccc3)c2C)cc1	?	-8.5%	-4.1%	·	-75.0*	-0.7
O=C(Nc1cccc(N2C(=O)C=CC2=O)c1)c1cccs1	28.2µM*	·	22.1%	·	·	·
CN(CC(=O)O)Cc1nc2ccccc2[nH]1	·	7.5%	3.2%	?	-76.2*	?

Screening results (PubChem)
